GDH-TPI counter-1: GDH-TPI coupled enzyme inhibition counter-screen. GDH-TPI coupled enzyme counterscreen, NADH absorbance. inhibition, % at 4.8 µM. hit rate 1.2% among 360,000. AID 588335; in the data active = inhibition above about 30%;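 also: 0% = DMSO wells and 100% = wells lacking the enzyme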
RecA intein inh: Mtb RecA intein splicing inhibition | P9WHJ3 | cell-free RecA intein splicing, fluorescence | inhibition, % (test concentration not listed) | hit rate 0.75% among 290,000 | AID 2221; in the data active = inhibition above about 30%;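 also: 0% = vehicle wells and 100% = reference inhibitor control wells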
Rv3671c protease: inhibits the M. tuberculosis serine protease Rv3671c. hit rate 0.048% among 320,000. P9WHR9. inhibition, % at 5.96 µM; in the data active = inhibition above about 38%;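 also: extracellular domain of Rv3671c used as enzyme; 0% = enzyme with DMSO and 100% = no enzyme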
Mtb betalactam: beta-lactam sensitization of Mtb H37Rv. M. tuberculosis H37Rv growth with meropenem, percent inhibition. inhibition, % at 25 µM. hit rate 0.27% among 330,000; call rule not given here;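 also: growth measured after seven days incubation then overnight dye step; 0% = bacteria only wells and 100% = bacteria with antibiotic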
UGM FP inh: Mtb UDP-galactopyranose mutase inhibition. P9WIQ1. purified UGM, fluorescence polarization probe displacement. inhibition, % at 10 µM. hit rate 0.06% among 320,000; in the data active = inhibition above about 10%, passing the limit was not always enough
Target sequence (P9WIQ1 whole entry, looked up): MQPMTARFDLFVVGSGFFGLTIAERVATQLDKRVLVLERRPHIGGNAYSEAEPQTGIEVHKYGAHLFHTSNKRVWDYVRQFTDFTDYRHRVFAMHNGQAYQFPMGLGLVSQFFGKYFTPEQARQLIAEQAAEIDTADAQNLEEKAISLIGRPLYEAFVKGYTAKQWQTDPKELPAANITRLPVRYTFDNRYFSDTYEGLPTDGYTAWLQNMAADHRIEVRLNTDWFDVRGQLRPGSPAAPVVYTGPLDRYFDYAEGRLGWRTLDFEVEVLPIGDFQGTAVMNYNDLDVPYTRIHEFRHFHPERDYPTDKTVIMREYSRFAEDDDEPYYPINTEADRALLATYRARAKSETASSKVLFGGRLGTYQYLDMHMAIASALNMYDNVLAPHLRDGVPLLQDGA
Mtb FBA inh: inhibitors of M. tuberculosis fructose-bisphosphate aldolase; P9WQA3; hit rate 2.3% among 360,000; inhibition, % at 1 µM; AID 588726; purified M. tuberculosis FBA, fluorescence read-out;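 also: 0% = vehicle and 100% = reference inhibitor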
Mtb FBA confirm: Mtb FBA inhibition, confirmed | shares compounds with Mtb FBA inh | purified M. tuberculosis FBA, fluorescence read-out | inhibition, % at 1 µM | hit rate 78% among 5,600 | AID 651616;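 also: 0% = vehicle wells and 100% = reference inhibitor wells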
GDH-TPI counter-2: counter-screen for M. tuberculosis FBA inhibitors: GDH-TPI coupled enzyme inhibition. shares compounds with Mtb FBA inh. GDH-TPI coupled enzyme counterscreen, fluorescence. inhibition, % at 1 µM. hit rate 81% among 5,600; in the data active = inhibition above about 10%
Active calls of the source: *; x = not tested or not shown; + = active, no number. Most compounds without a hit are left out; they make up all but 4% or so of the library. Rule as the data show it, unless noted: active = inhibition above about 27%; inactive = the rest.

SMILES	GDH-TPI counter-1	RecA intein inh	Rv3671c protease	Mtb betalactam	UGM FP inh	Mtb FBA inh	Mtb FBA confirm	GDH-TPI counter-2
O=c1oc(-c2ccccc2)cc2ccccc12	11	x	x	x	x	44*	71*	47*
O=C(NCC1CCOCC1)c1ccc(-c2ccc(F)c(F)c2)c2ccoc12	-7	x	x	x	x	6	x	x
CCCCc1cc(=O)oc2cc(C)cc(OC(C)C(=O)NC(Cc3c[nH]c4ccc(O)cc34)C(=O)O)c12 (configuration not stated)	16	4	-2	-6	1	37*	132*	102*
CC(C)NC(=O)COC(=O)c1ccc(Cl)c(S(=O)(=O)N2CCCC2)c1	7	x	2	-1	-2	40*	124*	95*
C=CCOc1cccc(CNc2cccc(C(=O)O)c2)c1	7	-3	13	0	3	28*	2	6
CCCN(C(=O)CSCC(=O)Nc1cccc(C)c1)c1c(N)n(Cc2ccccc2)c(=O)[nH]c1=O	-4	-1	-6	1	-2	-1	x	x
CCCn1nc2cc(C(=O)NCc3ccc(C)cc3)ccc2c1OC	9	-5	2	-7	3	58*	45*	35*
N=c1c(S(=O)(=O)c2ccccc2)cc2c(=O)n3ccccc3nc2n1CC1CCCO1 (configuration not stated)	16	x	8	2	-3	69*	+	+
CC(C)(C)S(=O)(=O)c1cnc2c(S(=O)(=O)c3ccccc3)cnn2c1N	4	20	9	-6	-1	2	x	x
CCOC(=O)Nc1ccc2c(c1)nc1n2CCN(CCOC)C1	5	0	3	1	0	36*	75*	73*
COc1cccc(NC(=O)c2cnc(NS(=O)(=O)c3ccccc3)nc2)c1	-4	x	x	x	x	-2	x	x
Cc1ccc(-c2nnc(SCC(=O)NCC3CCCO3)nc2-c2ccc(C)cc2)cc1 (configuration not stated)	10	x	x	x	x	-1	x	x
Cc1c(OCC(=O)N[C@@H](Cc2ccccc2)C(=O)O)ccc2c1oc(=O)c1ccccc12	12	7	-8	-3	1	52*	+	+
Cc1cc(NC(C)c2ccccc2)n2ncc(-c3ccccc3)c2n1 (configuration not stated)	-8	17	3	49	0	33*	41*	30*
COc1ccccc1N1CCN(S(=O)(=O)c2cc(-c3cc(C)no3)ccc2C(C)C)CC1	-3	-4	5	-2	-4	-1	x	x
Cc1nn(-c2ccccc2)c2sc(C(=O)O)cc12	5	0	-2	10	2	0	x	x
COc1ccc(CCNCc2cc(C)n(-c3ccc(OC)cc3)c2C)cc1	-1	3	4	88	0	7	x	x
Cc1[nH]ncc1-c1nc2ccccc2[nH]1	-3	-1	5	-1	0	0	x	x
Cc1nc2ccc(N)cc2c(=O)n1Cc1ccc(Cl)cc1	10	1	-9	2	0	41*	40*	33*
COc1cc2ccccc2cc1C(=O)OCC(=O)N1CCOCC1	-8	-5	1	1	3	52*	180*	156*
CN1CCN(c2ccc(CNC(=O)c3ccc(-c4cnn(C)c4)c4ccoc34)cc2)CC1	1	x	x	x	x	-2	x	x
COc1cc(C(=O)N/N=C/c2coc3ccc(Cl)cc3c2=O)ccc1O	6	23	-9	-5	-6	0	x	x
Cc1ccc(C=Nc2ccccc2C(=O)Nc2ccccc2)cc1	7	-4	-5	0	1	39*	136*	103*
COCCNC(=O)C1CCCN(C(=O)c2sc(-c3ccccc3)nc2C)CC1 (configuration not stated)	10	x	x	x	x	-2	x	x
CCC[C@H]1CN(c2ccc(OC)cc2)C(=O)[C@@H]1CC(=O)NC	5	x	x	x	x	4	x	x
SMILES	GDH-TPI counter-1	RecA intein inh	Rv3671c protease	Mtb betalactam	UGM FP inh	Mtb FBA inh	Mtb FBA confirm	GDH-TPI counter-2
CCCCN(C)CCNC(=O)c1cc2c(-c3cccc(OC)c3)nn(C)c2s1	20	2	-8	-3	-3	42*	47*	27*
CCOC(=O)COc1nc(-c2ccco2)cc(-c2ccco2)c1C#N	15	-1	2	18	2	80*	16	14*
CCCCN(C(=O)NC(=O)C1=C(N2CCOCC2)/C(=C/c2ccccc2)CC1)S(C)(=O)=O	20	-12	-12	-2	2	44*	128*	83*
Cc1cc(C(=O)NCC(=O)OC(C)C(=O)N2CCOCC2)ccc1[N+](=O)[O-] (configuration not stated)	11	x	8	-2	1	2	x	x
Cc1cc2cc(C#N)c(NCCNC(=S)NCCCN3CCOCC3)nc2cc1C	11	-40	-3	1	0	40*	+	+
OCCCNc1ncnc2sc(-c3ccccc3)cc12	23	1	9	-6	8	30*	55*	45*
N#CCC(=O)Nc1ccc(C(=O)NCc2ccccn2)cc1	-1	x	-2	0	-1	27*	114*	72*
Cc1ccnc2nc(C(=O)OCC(=O)Nc3ccc([N+](=O)[O-])cc3Br)nn12	7	x	-4	-3	3	-4	x	x
[N-]=[N+]=NC[C@H](Cc1ccccc1)N1CCN(Cc2ccccc2)CCC1=O	3	1	-7	-10	-1	6	x	x
Cc1ccc2oc(=O)cc(CN3CCN(Cc4ccccc4)CC3)c2c1	7	0	-20	8	1	-1	x	x
O=C1c2cccc3cccc(c23)C(=O)N1Cc1ccccn1	17	x	x	x	x	32*	61*	37*
O=C(NCC1(N2CCCCC2)CCCCC1)c1cccc(S(=O)(=O)Nc2ccc(F)cc2)c1	-3	x	3	-6	-1	0	x	x
Cc1nnc(SCC(=O)NC(C)(C)C)n1NCc1ccc(N(C)C)cc1	9	0	5	5	-2	44*	60*	54*
CCOC(=O)c1[nH]c2cc(OC)c(OC)cc2c1NC(=O)CCN1CCSCC1	20	0	0	0	1	107*	126*	115*
CCCCc1cc(=O)oc2cc(C)cc(OCC(=O)NCc3cccnc3)c12	11	0	-11	-7	2	46*	19	13*
O=C(N/N=C/c1ccc2c(c1)OCO2)c1sc2cc(Cl)ccc2c1Cl	8	-1	-10	81	3	-2	x	x
O=C1CN(S(=O)(=O)c2cccc(Br)c2)CCN1	10	x	5	-5	0	-2	x	x
Cn1c(=O)c2cc(NC(=O)CCc3ccc4c(c3)OCO4)ccc2n1Cc1ccc(F)cc1	5	x	x	x	x	85*	48*	21*
CCOC(=O)c1sc2nc(C(C)C)c3c(c2c1N)CCC3	4	-7	3	-6	-2	29*	96*	82*
CN(C)c1ccc(NC(=O)c2ccc(N3CCOCC3)nc2)cc1	16	1	10	-1	3	1	x	x
Nc1cc(Cl)ccc1C(=O)OCC(=O)NCC1CCCO1 (configuration not stated)	15	x	-5	-3	5	53*	106*	74*
COCCNC(=O)CSc1ccc(-c2nc3ccccc3[nH]2)cn1	31*	0	-4	5	2	31*	2	-4

Assay outcomes from PubChem BioAssay.
